Binding signal data for nine sequences are collected here from PMC5700166.

Positions count from the first letter of the chain named.

Test in all cases: protein-binding microarray (PBM); PBM: ~300 nM protein, 6 mM HEPES pH 7.8, 80 mM KCl, 0.5 mM EDTA, 0.5 mM EGTA, 6% glycerol, 35 ng/ul poly-dIdC, 1% milk, 1 h, room temperature; Ap Aiptasia and Nv Nematostella (sea anemones) / Co Capsaspora / Aq Amphimedon (sponge) / Dm Drosophila / Hu human; RHD is the Rel homology domain; high values mean tight binding
What all share (conditions): dsDNA, one strand shown

For assay [1], the target named is T1, GST-Ap-NF-kB RHD (Exaiptasia pallida (Aiptasia), UniProt A0A913YAJ5 2-422).
T1 sequence: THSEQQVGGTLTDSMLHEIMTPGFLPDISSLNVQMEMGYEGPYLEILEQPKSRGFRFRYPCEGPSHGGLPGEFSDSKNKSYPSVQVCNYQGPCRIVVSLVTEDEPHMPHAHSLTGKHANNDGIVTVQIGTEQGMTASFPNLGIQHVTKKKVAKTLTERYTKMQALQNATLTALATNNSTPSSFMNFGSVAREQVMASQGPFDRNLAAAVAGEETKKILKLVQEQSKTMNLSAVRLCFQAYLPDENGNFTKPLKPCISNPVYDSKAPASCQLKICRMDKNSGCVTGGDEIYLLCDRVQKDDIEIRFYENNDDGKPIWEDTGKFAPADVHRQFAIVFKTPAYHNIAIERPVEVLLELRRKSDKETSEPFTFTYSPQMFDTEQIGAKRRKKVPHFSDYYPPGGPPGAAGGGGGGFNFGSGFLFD

The target of assay [2] is T2, GST-Nv-NF-kB (Cys allele) (Nematostella vectensis, UniProt E5G601 2-411).
T2 sequence: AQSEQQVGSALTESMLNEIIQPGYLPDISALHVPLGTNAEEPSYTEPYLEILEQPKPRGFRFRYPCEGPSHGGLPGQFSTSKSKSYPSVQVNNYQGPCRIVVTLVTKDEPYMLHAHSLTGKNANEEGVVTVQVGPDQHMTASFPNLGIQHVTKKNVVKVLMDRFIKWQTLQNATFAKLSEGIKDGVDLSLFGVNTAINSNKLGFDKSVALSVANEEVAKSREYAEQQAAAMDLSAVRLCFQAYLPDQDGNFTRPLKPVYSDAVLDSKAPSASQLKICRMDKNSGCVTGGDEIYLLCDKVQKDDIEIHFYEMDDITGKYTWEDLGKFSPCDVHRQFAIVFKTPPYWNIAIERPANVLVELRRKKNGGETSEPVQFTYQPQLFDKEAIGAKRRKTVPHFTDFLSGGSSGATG

In assay [3] the target is T3, GST-Nv-NF-kB (Ser allele) (Nematostella vectensis, UniProt A7UNT2 2-411).
T3 sequence: T2 sequence with Q21R, C66S, S207N, E215Q, V217A, E225K, A268E, D399E

The target of assay [4] is T4, GST-Co-NF-kB (Capsaspora owczarzaki, UniProt F1ARL5 200-546).
T4 sequence: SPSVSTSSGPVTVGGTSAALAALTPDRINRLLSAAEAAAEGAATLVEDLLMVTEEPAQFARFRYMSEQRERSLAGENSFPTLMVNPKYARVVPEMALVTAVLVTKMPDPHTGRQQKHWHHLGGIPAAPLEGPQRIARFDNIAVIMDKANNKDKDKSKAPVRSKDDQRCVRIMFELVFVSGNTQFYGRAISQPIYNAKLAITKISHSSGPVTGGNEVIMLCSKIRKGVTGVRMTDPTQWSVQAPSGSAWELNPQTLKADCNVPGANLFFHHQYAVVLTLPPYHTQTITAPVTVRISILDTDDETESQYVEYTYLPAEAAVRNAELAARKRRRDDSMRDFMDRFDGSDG

Assay [5] concerns the target T5, GST-Dm-Relish (Drosophila melanogaster, UniProt Q94527 99-473).
T5 sequence: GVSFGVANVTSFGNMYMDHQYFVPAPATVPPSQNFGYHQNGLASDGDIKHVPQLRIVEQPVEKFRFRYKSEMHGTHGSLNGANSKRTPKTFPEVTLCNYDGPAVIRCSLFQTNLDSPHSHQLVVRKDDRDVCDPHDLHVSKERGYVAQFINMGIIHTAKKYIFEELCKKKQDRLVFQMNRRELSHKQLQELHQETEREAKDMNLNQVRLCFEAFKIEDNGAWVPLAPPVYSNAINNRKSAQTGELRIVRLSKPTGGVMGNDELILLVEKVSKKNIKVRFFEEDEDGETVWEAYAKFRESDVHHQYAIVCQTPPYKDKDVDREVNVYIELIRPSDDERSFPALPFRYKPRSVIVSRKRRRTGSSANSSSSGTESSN

The target of assay [6] is T6, GST-Aq-NF-kB (Amphimedon queenslandica, UniProt A9Y5G7 2-389).
T6 sequence: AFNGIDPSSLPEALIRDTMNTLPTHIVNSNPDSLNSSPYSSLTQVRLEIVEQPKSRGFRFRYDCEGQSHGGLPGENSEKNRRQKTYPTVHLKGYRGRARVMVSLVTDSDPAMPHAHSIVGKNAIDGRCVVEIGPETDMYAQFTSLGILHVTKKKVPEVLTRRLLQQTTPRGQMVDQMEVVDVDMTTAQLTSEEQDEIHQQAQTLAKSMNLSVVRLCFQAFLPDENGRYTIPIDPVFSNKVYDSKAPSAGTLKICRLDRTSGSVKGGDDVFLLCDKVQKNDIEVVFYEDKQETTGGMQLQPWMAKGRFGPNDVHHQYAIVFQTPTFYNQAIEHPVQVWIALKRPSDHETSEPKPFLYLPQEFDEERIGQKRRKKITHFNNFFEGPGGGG

Assay [7] deals with GST-Hu-p50 (Homo sapiens, UniProt P19838 7-356).
Sequence of GST-Hu-p50 (P19838 7-356): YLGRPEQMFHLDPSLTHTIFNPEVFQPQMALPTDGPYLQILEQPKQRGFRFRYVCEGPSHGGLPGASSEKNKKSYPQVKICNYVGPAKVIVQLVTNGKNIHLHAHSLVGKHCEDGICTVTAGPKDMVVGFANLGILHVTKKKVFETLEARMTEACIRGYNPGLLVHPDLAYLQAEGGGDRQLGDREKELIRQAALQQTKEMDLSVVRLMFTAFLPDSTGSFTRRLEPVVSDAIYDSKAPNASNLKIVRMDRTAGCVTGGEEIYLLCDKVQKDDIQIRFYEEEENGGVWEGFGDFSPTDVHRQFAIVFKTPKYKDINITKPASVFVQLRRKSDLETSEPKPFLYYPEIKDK

For the sequence “CCGATTAACATCAGAATATCCCCTGATGTTAATCGGGTCTTGATTCGCTTGACGCTGCTG”, the binding signal in assay [1] was determined as 7.8 z-score; in assay [2] it was 7.86 z-score; in assay [3], 8.08 z-score; in assay [4] it was 3.97 z-score; in assay [5] it was 6.49 z-score; in assay [6], 5.85 z-score. The binding signal in assay [7] was determined as 5.75 z-score.
As for “CCGATTAACATCAGGACTCCCCATGATGTTAATCGGGTCTTGATTCGCTTGACGCTGCTG”, the binding signal in assay [1] is 5.91 z-score; in assay [2] it was 3.31 z-score; in assay [3] it was 3.6 z-score; in assay [4], 3.44 z-score; in assay [5], 6.5 z-score; in assay [6] it was 4.12 z-score. In assay [7], the binding signal worked out at 2.97 z-score.
For the sequence “CCGATTAACATCAGCTTCCCCCCTGATGTTAATCGGGTCTTGATTCGCTTGACGCTGCTG”, the binding signal worked out at 5.3 z-score in assay [1]; 4.97 z-score in assay [2]; 5.68 z-score in assay [3]; 7.68 z-score in assay [4]; 4.2 z-score in assay [5]; 4.55 z-score in assay [6]. In addition, the binding signal in assay [7] was 4.95 z-score.
With “CCGATTAACATCAAGGGGAAAACTGATGTTAATCGGGTCTTGATTCGCTTGACGCTGCTG”, the binding signal in assay [1] worked out at 7.51 z-score; in assay [2], 8.85 z-score; in assay [3] it was 11 z-score; in assay [4] it was 8 z-score; in assay [5], 5.32 z-score; in assay [6] it was 6.55 z-score. This sequence had a binding signal in assay [7] of 6.9 z-score.
With “CCGATTAACATCAGGGGAGATAATGATGTTAATCGGGTCTTGATTCGCTTGACGCTGCTG”, the binding signal is 5.17 z-score in assay [1]; 5.28 z-score in assay [2]; 5.56 z-score in assay [3]; 6.03 z-score in assay [4]; 1.79 z-score in assay [5]; 2.74 z-score in assay [6]. The same sequence had a binding signal in assay [7] of 3.67 z-score.
With “CCGATTAACATCAGGGGAGACCCTGATGTTAATCGGGTCTTGATTCGCTTGACGCTGCTG”, the binding signal is 6.47 z-score in assay [1]; 4.51 z-score in assay [2]; 4.3 z-score in assay [3]; 3.35 z-score in assay [4]; 6.91 z-score in assay [5]; 6.37 z-score in assay [6]. The same sequence yielded a binding signal in assay [7] of 3.38 z-score.
In the case of “CCGATTAACATCAATTTACCCCCTGATGTTAATCGGGTCTTGATTCGCTTGACGCTGCTG”, the binding signal is 6.21 z-score in assay [1]; 4.95 z-score in assay [2]; 6.18 z-score in assay [3]; 8.79 z-score in assay [4]; 3.42 z-score in assay [5]; 4.56 z-score in assay [6]. Also, in assay [7], the binding signal came to 5.04 z-score.
As to “CCGATTAACATCAAGGGAATTTATGATGTTAATCGGGTCTTGATTCGCTTGACGCTGCTG”, the binding signal worked out at 4.54 z-score in assay [1]; 7.59 z-score in assay [2]; 7.58 z-score in assay [3]; 3.54 z-score in assay [4]; 4.78 z-score in assay [5]; 5.69 z-score in assay [6]. The sequence further showed a binding signal in assay [7] of 5.62 z-score.
With “CCGATTAACATCAGGGGATTACCTGATGTTAATCGGGTCTTGATTCGCTTGACGCTGCTG”, the binding signal in assay [1] amounted to 9.27 z-score; in assay [2] it was 10.5 z-score; in assay [3], 9.69 z-score; in assay [4], 3.93 z-score; in assay [5] it was 9.7 z-score; in assay [6] it was 9.77 z-score. Further, in assay [7], the binding signal was found to be 6.76 z-score.
